Molecules are shown by their SMILES. Values joined by “and” are separate entries in the source; they are usually repeats but may differ in a detail not shown here. Identical values can stand only once. In all, about 110,000 compounds went through this assay and about 190 (0.17%) were called active. Cut-off read from the data, not from the text of the source: active = inhibition above about 50%; inactive = the rest. The list comes from a sample in which actives are over-represented; it also holds similar structures and randomly drawn compounds. Potency and affinity values are given separately. More than one record can exist for a structure, and the calls need not agree.

The target of the assay is Dual specificity protein phosphatase 6 (Rattus norvegicus) (UniProt Q64346). The assay is described as follows: inhibition of rat DUSP6 enzyme activity – biochemical, in vitro, primary screen (AID 425).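 Note: plate controls were vehicle for no effect and reference inhibitor for full effect.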 The conditions noted are these: recombinant MKP-3 phosphatase activity, fluorescence; at 20 µM; stronger effect = higher value.
Chain of Dual specificity protein phosphatase 6 (Rattus norvegicus) (Q64346 whole entry, looked up): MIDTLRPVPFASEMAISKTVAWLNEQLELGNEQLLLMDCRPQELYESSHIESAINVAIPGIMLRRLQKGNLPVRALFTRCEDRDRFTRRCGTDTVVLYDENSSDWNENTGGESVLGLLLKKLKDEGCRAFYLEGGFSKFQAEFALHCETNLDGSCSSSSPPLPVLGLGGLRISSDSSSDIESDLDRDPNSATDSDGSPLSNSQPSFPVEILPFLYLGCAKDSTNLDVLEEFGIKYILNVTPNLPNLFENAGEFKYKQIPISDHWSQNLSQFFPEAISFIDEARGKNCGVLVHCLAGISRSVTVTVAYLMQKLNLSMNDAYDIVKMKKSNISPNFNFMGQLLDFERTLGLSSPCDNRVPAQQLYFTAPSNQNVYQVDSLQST
For the compound `O=C(NCC1CCCO1)c1cc2nc(-c3ccco3)cc(C(F)(F)F)n2n1` (stereo not given), the inhibition was 0.3% (inactive).
Then `CCc1ccc(-n2c(C)cc(/C=N/NC(=O)c3cccnc3)c2C)cc1`, with 6.1% (inactive); and `O=C(O)C1Nc2c(C(=O)N3CCCC3)cccc2C2C=CCC12` (stereo not given), with 5% (inactive); and `Cc1cc(NC(=O)c2nn3c(c2Cl)NC(c2ccc(Br)cc2)CC3C(F)(F)F)no1` (stereo not given), with -0.7% (inactive).
Then `Cc1ccn2c(-c3csc(Nc4cccc(O)c4)n3)c(C)nc2c1`, with 2.7% (inactive); and `COn1c(C)c(C)c2c3nonc3ccc21`, with 86.9% (active); and `CCOC(=O)c1c(C)[nH]c(/C=C(/C#N)C(N)=NCc2ccccc2)c1O`, with 1.3% (inactive).
Then `Cc1ccc(-n2[nH]c(=O)c(/C=c3/c(C)c(C#N)c4nc5ccccc5n4c3=O)c2O)cc1C`, with 66.8% (active); and `CCOc1ccc2noc3c2c1C(=O)c1ccccc1-3`, with 45.7% (inactive) and 44.7% (inactive); and `Oc1ccc(N=Cc2ccc(O)c(O)c2)cc1`, with 69.4% (active) and -3.7% (inactive).
Take `O=c1[nH]c(=S)n(-c2cccc(Cl)c2)c(O)c1/C=C1/C=CC=N1`: the inhibition was 9% (inactive).
Take `CCN1CCN(CCCNC(=O)Cn2cc3c(n2)CCCC3)CC1`: the inhibition was -12% (inactive).
Then `Cn1c(O)c(N=NC(=O)COc2ccc3ccccc3c2)c2cc(Br)ccc21`, with 3% (inactive); and `CN(Cc1ccccc1)c1oc(-c2ccco2)nc1C#N`, with -1.5% (inactive); and `Cc1onc(-c2ccccc2)c1C(=O)NCCNc1c(Cl)cccc1[N+](=O)[O-]`, with 3.9% (inactive).
Then `Cc1c(C)n(O)c2ccc3nonc3c12`, with 2.7% (inactive); and `CC(C(=O)NCc1ccccn1)N1C(=O)c2ccccc2C1=O` (stereo not given), with -2.2% (inactive); and `Cc1cccc(N2C(=O)/C(=C/c3ccccc3[N+](=O)[O-])SC2=S)c1`, with 120% (active).
Then `CSc1nc(N2CCN(CCO)CC2)c2sc3nc(-c4ccco4)c4c(c3c2n1)CCC4`, with 0.5% (inactive).
Take `Cc1ccc(-c2nc(NC(=O)CSc3nnnn3-c3ccccc3)ns2)cc1`: the inhibition is 2.1% (inactive).
Regarding `CCSc1nc(N)c2c3c(sc2n1)COC(C)(CC)C3` (stereo not given), the inhibition was 3.9% (inactive).
As for `CC1(C(=O)O)CCC(C(=O)N2CCOCC2)C1(C)C` (stereo not given), the inhibition was -3.7% (inactive).
Consider `Cn1c(CCNC(=O)c2ccccc2F)nnc1SCc1nc2ccccc2c(=O)[nH]1`, for which the inhibition is -5.4% (inactive).
Then `Cc1ccc(S(=O)(=O)NCC(=O)N(CCc2ccccc2)CC(=O)NCc2ccco2)cc1`, with -4.7% (inactive).
Then `CC(C)(C)c1cc(Br)ccc1OCC(=O)Nc1ccc2c(c1)OCCO2`, with 6.4% (inactive).
Then `C=CCN1C(=O)/C(=C\c2cc3c(cc2Br)OCO3)SC1=S`, with 0.3% (inactive); and `COC(=O)c1c(NC(=O)c2cncc(Br)c2)sc2c1CCC2`, with -14% (inactive).
Consider `CCc1nn(CC(=O)NCCCN(CC)Cc2ccccc2)c(=O)c2cc3sccc3n12`, for which the inhibition was 2% (inactive).
Then `O=[N+]([O-])c1ccc(S(=O)(=O)NCCOc2ccccc2Cl)cc1`, with -1.1% (inactive).
Turning to `CC(=O)O[C@@]12CO[C@@H]1C[C@H](O)[C@@]1(C)C(=O)[C@H](O)C3=C(C)[C@@H](OC(=O)[C@H](O)[C@@H](NC(=O)OC(C)(C)C)c4ccccc4)C[C@](O)([C@@H](OC(=O)c4ccccc4)[C@H]21)C3(C)C`, the inhibition was -0.3% (inactive).
Then `Cc1ccccc1NC(=O)CCCN1C(=O)/C(=C/c2cccc3c2OCO3)SC1=S`, with 4.3% (inactive); and `O=C(Nc1ccc(-c2nc3ccccc3[nH]2)cc1)c1ccc(Cl)cc1`, with 5.4% (inactive); and `CCC(=O)Nc1c(C#N)c2nc3ccccc3nc2n1-c1ccc(C)cc1`, with 1.4% (inactive).
Then `COc1ccc(-c2cc3ccccc3n2CC(O)CN2CCN(CCO)CC2)cc1` (stereo not given), with -0.9% (inactive); and `O=C(CCNS(=O)(=O)c1ccccc1[N+](=O)[O-])Nc1ccc(I)cc1`, with 2% (inactive).
With `CCc1ccc(S(=O)(=O)Nc2ccc(OC(=O)c3ccc(Cl)cc3)cc2)cc1`, the inhibition is 0.4% (inactive).
Then `COc1ccc(/C=C2/C(=N)N3N=C(C(C)C)SC3=NC2=O)cc1OC`, with 0% (inactive); and `Cc1ccc(S(=O)(=O)/N=C2\C=C(Sc3ncn[nH]3)C(=O)c3ccccc32)cc1`, with 98.1% (active); and `COc1cc(/C=C2\SC(=S)N(c3ccc(C)cc3C)C2=O)cc(Br)c1O`, with -2.7% (inactive).
Take `Cc1ccc(/C=N/n2cnnc2)cc1[N+](=O)[O-]`: the inhibition was -0.6% (inactive).
Then `Cc1cc([N+](=O)[O-])ccc1NCc1ccco1`, with 0.4% (inactive); and `CCCCOC(=O)c1ccc(NC(=O)c2cncc(Br)c2)cc1`, with 2.8% (inactive).
Then `O=C(Nc1ccc(-c2nc3ccccc3[nH]2)cc1)c1ccccc1`, with -0.7% (inactive); and `COc1ccc(C2=NN(CN3C(=O)C(=O)c4ccccc43)C(c3ccccc3)C2)cc1` (stereo not given), with 1.1% (inactive).
Then `COC(=O)c1c(N=CN(C)C)c(C#N)c(C)n1-c1ccccc1`, with 4.3% (inactive); and `O=C1/C(=C\c2cc3c(cc2[N+](=O)[O-])OCO3)SC(=S)N1c1ccccc1`, with 5.2% (inactive); and `Cc1ccsc1C=Nc1ccc(O)cc1`, with -7% (inactive).
For `O=C(O)c1cc(-c2ccc(C=C3C(=O)c4ccccc4C3=O)o2)ccc1O`, the inhibition is 47.2% (inactive).
Then `O=C1C=CC(=O)c2c1c(-c1ccccc1)nn2-c1ccccc1`, with 63.4% (active); and `COc1cc(C=C2C(=O)c3ccccc3C2=O)cc(Br)c1OCC(=O)O`, with 3.3% (inactive).
In the case of `O=C(NCc1cccs1)C1CCN(S(=O)(=O)N2CCCC2)CC1`, the inhibition is 3.1% (inactive).
Then `CCOc1ccc(N(CC(=O)NCc2ccc(Cl)cc2)S(C)(=O)=O)cc1`, with -2.6% (inactive); and `O=C(O)C1Nc2ccc3ccccc3c2C2C=CCC12` (stereo not given), with 91.5% (active).
Regarding `COc1ccc(Cl)cc1C(=O)Nc1ccc(N(C)C)cc1`, the inhibition was 0.6% (inactive).
Then `COc1cc(C(=O)NC(NC(=S)Nc2ccc(C(C)=O)cc2)C(Cl)(Cl)Cl)cc(OC)c1OC` (stereo not given), with 3.5% (inactive); and `O=C(Nc1ccccc1Cl)c1cccc(F)c1`, with 0.5% (inactive); and `O=C1/C(=C/c2cc3c(cc2[N+](=O)[O-])OCO3)Sc2ccccc21`, with -0.9% (inactive).
For `O=C1/C(=C/c2ccccc2[N+](=O)[O-])SC(=S)N1c1cccc(Br)c1`, the inhibition was 4.2% (inactive).
Then `COc1ccc(/C=C/C(=O)NC(=S)Nc2ccc(S(=O)(=O)N=C(N)N)cc2)cc1`, with -1.1% (inactive); and `O=C1C(Cl)=C/C(=N\S(=O)(=O)c2ccc(Cl)cc2)C(Cl)=C1Cl`, with -1% (inactive).

For orientation: inhibition means the relative decrease from the control value, in per cent.
